Drawing on PubChem BioAssay, this text covers outcome and inhibition for 15 compounds.

Assay [1] deals with TRPC4 beta (transient receptor potential cation channel C4), mouse. Kind of assay: activators of mouse TRPC4 channel, confirmation, cell-based, Fluo4 calcium, HEK293 TRPC4beta/mu-opioid, duplicates, 10 µM (AID 2426;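 active = fluorescence ratio normalized to control raised more than 50% in primary screen plus both repeat runs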). As to conditions: Fluo4 calcium fluorescence, at 10 µM; hits give high values.
The test system of assay [2] is transient receptor potential cation channel C4 beta (TRPC4), mouse. Kind of assay: activators of mouse TRPC4 channel, confirmation, cell-based, second round, Fluo4, HEK293 TRPC4beta/mu-opioid, 1 µM (AID 2461;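 active = primary screen active and over 50% activation in each of two duplicate runs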). The following applies: Fluo4 calcium fluorescence, at 1 µM; hits give high values.
The subject of assay [3] is TRPC4 (transient receptor potential cation channel C4 beta), mouse. Kind of assay: positive allosteric modulators of mouse TRPC4, confirmation, cell-based, second round, Fluo-4, HEK293 TRPC4beta/mu-opioid, 1 µM (AID 2554;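 active = primary screen hit whose fluorescence ratio, in both repeats, exceeds the weak agonist control mean by 3 SD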). As to conditions: DAMGO EC20, Fluo-4 calcium flux, at 1 µM; hits give high values. A general note: A change in cytosolic calcium serves as a functional read-out for many receptors and channels.

The subject of assay [4] is TRPC4 beta (transient receptor potential cation channel C4), mouse. Kind of assay: positive allosteric modulators of mouse TRPC4, confirmation, cell-based, Fluo-4, HEK293 TRPC4beta/mu-opioid (AID 2555;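 active = primary screen hit whose calcium fluorescence ratio, in both repeats, exceeds the weak agonist control mean by 3 SD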). As to conditions: DAMGO EC20, Fluo-4 calcium flux, at 10 µM; hits give high values.
Assay [5] addresses Short transient receptor potential channel 4 (Mus musculus) (UniProt Q9QUQ5). Kind of assay: inhibitors of mouse TRPC4 channel, confirmation, cell-based, Fluo4, HEK293 TRPC4beta/mu-opioid (AID 2636;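 active = calcium signal cut by more than 3 SD below the full-agonist control yet still positive, in both repeats and the earlier primary screen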). As to conditions: DAMGO, Fluo4 calcium flux, at 10 µM; hits give high values.
Assay [6] shares this target. Kind of assay: inhibitors of mouse TRPC4 channel, confirmation, cell-based, second round, Fluo4, HEK293 TRPC4beta/mu-opioid, 1 µM (AID 2637;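 active = calcium signal ratio cut to more than 3 SD under the fully stimulated control mean yet still positive, in both repeats and the primary screen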;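 for inhibition: percent of integrated ratio relative to wells lacking test compound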). As to conditions: Fluo4 calcium flux, DAMGO, at 1 µM; hits give high values.
For assay [7] the target is unchanged. Kind of assay: mouse TRPC4 channel activators, dose response, cell-based, HEK293 TRPC4/mu-opioid, Fluo-4 calcium (AID 434937;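 active = primary screen activator hit with a dose response curve and TRPC4 channel activation at any tested dose; inactive = no activation, no dose response, or not a primary hit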).
For assay [8] the target is unchanged. Kind of assay: TRPC4 positive allosteric modulators, dose response, cell-based, HEK293 TRPC4/mu-opioid, Fluo-4 calcium, EC20 DAMGO (AID 434941;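 active = earlier screen potentiator hit that boosts the TRPC4 ion channel at some dose, with a dose response; inactive = no potentiation, no dose response, or not a prior hit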;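 note: calcium entry triggered by an EC20 dose of DAMGO at the co-expressed mu-opioid receptor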).
Assay [9] has as its target Short transient receptor potential channel 6 (Mus musculus) (UniProt Q61143). Kind of assay: inhibition of mouse TRPC6 channel, confirmation, selectivity assay for TRPC4 inhibitor project, cell-based, HEK293, membrane potential dye, duplicate (AID 434948;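 active = active in primary screen and both duplicates, each dropping signal beyond three positive-control SD with fluorescence still positive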). As to conditions: HEK293 TRPC6, membrane potential dye fluorescence, at 10 µM, stimulated with maximal-effect acetylcholine; hits give high values.

Assay [10] shares this target. Kind of assay: activation of mouse TRPC6 channel, confirmation, selectivity assay for TRPC4 activator project, cell-based, HEK293, membrane potential dye, duplicate (AID 434950;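 active = membrane potential signal rise above negative control mean plus 3 SD in both duplicates, also active in the earlier TRPC4 screen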). As to conditions: HEK293 TRPC6, membrane potential fluorescence, at 10 µM; hits give high values.
The target is the same in assay [11]. Kind of assay: TRPC6 potentiation by TRPC4 potentiator hits, confirmation, selectivity assay for TRPC4 potentiator project, HEK293 cells, membrane potential dye, duplicate (AID 434952). As to conditions: HEK293 TRPC6, membrane potential dye fluorescence, at 10 µM, maximal acetylcholine added after compound; hits give high values.
The target in assay [12] is Short transient receptor potential channel 4 (Mus musculus) (UniProt Q9QUQ5). Kind of assay: calcium flux activators in TRPC4/5HT1a cells, counter-screen for TRPC4 activator project, cell-based, second counter screen, HEK293 TRPC4/5HT1a, Fluo-4 (AID 434977;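 active = calcium signal rise above buffer-control mean plus 5 SD in both duplicates, and also a hit in the primary screen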). As to conditions: Fluo-4 calcium flux, at 10 µM; hits give high values.
A short description of assay [13]: calcium flux inhibitors in TRPC4/5HT1a cells, confirmation, counter-screen for TRPC4 inhibitor project, cell-based, second counter screen, HEK293 TRPC4/5HT1a, Fluo-4 (AID 434978;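 active = primary screen active whose calcium signal fell more than 3 SD beyond the full-serotonin control mean in both duplicate plates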;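 for outcome: serotonin given first at submaximal then at maximal dose after compound preincubation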). The following applies: Fluo-4 calcium flux, at 10 µM, serotonin added to trigger calcium flux; hits give high values.
Assay [14] deals with TRPC4 (mouse), co-expressed with 5HT1a in HEK293. In words: calcium flux potentiators in TRPC4/5HT1a cells, confirmation, counter-screen for TRPC4 potentiator project, cell-based, second counter screen, HEK293 TRPC4/5HT1a, Fluo-4 (AID 434979;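 active = signal rise over 3 SD above mean of control wells given weak agonist, in both repeats and first screen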). As to conditions: Fluo-4 calcium flux, at 10 µM, serotonin added at its EC20 dose; hits give high values.
The nature of assay [15]: calcium flux activation in mu-opioid HEK293 cells, confirmation, counter-screen for TRPC4 activator project, cell-based, HEK293 mu-opioid receptor line (AID 449723;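 active = hit in primary screen, with calcium signal over 5 SD above buffer well mean in both duplicates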;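 note: counter screen cells carry the mu-opioid receptor alone and lack TRPC4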). The following applies: Fluo-4 calcium fluorescence, at 10 µM; hits give high values.
Assay [16] in a line: calcium flux enhancement in mu-opioid HEK293 cells, confirmation, counter-screen for TRPC4 allosteric potentiator project, cell-based, HEK293 mu-opioid receptor line (AID 449724;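 active = calcium signal rise more than 3 SD above the low-dose agonist control mean, in both duplicate plates and the primary screen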;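 note: HEK293 cells carrying mu-opioid receptor only with no TRPC4 channel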). The following applies: Fluo-4 calcium flux, at 10 µM, compound added before EC20 DAMGO stimulus; hits give high values.

Each structure is given as a SMILES string. For part of these data: Measured potencies and affinities stand elsewhere. Active and inactive are the calls of the source.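 Rule for the calls, unless noted: active = compound raising the membrane signal above positive-control mean plus 3 SD in both repeats, and a primary screen hit; inactive = the rest.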

Chain of Short transient receptor potential channel 6 (Mus musculus) (Q61143 whole entry, looked up): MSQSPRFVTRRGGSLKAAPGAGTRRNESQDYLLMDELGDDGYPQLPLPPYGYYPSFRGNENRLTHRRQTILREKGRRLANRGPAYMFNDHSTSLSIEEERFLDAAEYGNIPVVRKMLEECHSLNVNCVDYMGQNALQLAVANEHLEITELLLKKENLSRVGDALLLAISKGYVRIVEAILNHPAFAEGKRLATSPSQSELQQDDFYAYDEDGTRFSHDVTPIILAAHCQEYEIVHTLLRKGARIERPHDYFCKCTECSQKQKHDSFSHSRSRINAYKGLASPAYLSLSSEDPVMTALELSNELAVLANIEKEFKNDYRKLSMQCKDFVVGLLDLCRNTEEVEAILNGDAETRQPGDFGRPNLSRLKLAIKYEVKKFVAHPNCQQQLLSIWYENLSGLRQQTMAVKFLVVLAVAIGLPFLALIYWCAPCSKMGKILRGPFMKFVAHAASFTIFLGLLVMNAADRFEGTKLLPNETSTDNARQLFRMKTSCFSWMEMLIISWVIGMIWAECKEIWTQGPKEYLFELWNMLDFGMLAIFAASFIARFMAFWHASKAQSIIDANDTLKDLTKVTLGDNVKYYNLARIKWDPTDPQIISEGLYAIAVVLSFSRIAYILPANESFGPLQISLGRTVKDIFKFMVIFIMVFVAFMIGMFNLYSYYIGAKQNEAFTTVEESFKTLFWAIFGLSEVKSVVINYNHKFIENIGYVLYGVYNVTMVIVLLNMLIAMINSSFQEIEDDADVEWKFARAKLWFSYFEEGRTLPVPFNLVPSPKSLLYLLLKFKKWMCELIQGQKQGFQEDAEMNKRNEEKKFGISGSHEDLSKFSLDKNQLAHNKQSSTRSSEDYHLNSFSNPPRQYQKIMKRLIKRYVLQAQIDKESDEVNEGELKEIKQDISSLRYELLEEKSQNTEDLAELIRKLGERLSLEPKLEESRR
Chain of Short transient receptor potential channel 4 (Mus musculus) (Q9QUQ5 whole entry, looked up): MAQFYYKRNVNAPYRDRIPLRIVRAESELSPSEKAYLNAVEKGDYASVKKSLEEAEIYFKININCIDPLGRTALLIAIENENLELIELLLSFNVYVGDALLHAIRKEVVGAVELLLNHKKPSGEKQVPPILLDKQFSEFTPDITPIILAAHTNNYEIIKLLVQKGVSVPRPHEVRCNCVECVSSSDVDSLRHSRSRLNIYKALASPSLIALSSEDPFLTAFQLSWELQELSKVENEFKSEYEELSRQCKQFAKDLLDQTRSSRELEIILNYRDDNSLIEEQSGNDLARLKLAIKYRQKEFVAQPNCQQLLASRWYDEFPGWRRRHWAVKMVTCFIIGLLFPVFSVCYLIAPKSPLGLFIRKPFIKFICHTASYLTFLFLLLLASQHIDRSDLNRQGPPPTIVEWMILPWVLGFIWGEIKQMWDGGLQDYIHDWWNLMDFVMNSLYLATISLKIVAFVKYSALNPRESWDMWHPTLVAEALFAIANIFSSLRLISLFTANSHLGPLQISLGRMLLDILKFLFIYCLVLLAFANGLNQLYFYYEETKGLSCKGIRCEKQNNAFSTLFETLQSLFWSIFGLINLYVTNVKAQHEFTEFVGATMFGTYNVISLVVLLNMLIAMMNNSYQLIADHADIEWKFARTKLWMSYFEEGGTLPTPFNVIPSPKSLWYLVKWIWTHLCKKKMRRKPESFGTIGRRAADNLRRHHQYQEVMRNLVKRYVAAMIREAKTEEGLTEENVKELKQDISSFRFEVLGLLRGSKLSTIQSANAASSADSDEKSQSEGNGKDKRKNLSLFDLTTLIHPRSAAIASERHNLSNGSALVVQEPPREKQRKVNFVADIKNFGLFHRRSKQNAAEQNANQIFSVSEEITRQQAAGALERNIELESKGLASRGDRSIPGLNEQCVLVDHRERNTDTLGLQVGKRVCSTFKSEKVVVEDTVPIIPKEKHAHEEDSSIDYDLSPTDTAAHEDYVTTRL

`O=S(=O)(c1ccccc1)N1CCN(C/C=C/c2ccccc2)CC1`: the result in assay [1], in assay [2], in assay [3], in assay [4], in [6] and in assay [7] was inactive. Besides, the result in [8], in [9], in [10], in assay [11], in [12] and in assay [13] was inactive. Besides, the outcome in assay [14], in assay [15] and in assay [16] was inactive. In addition, the inhibition in [5] is 93% (active).

In the case of `Oc1ccc(CN2CCCCC2)nc1-c1ccccc1`, the result in assay [1], in [2], in assay [3], in assay [4], in assay [7] and in [8] was inactive. For the same compound, the compound was called inactive in assay [9], in assay [10], in assay [11], in assay [12], in assay [14] and in assay [15]. For the same compound, the result in assay [16] was inactive. Moreover, the inhibition is 92% (active) in assay [5], 43% (active) in assay [6] and 31.7% (active) in assay [13].

In the case of `CN1CCN(c2nc3c(c(=O)n(C)c(=O)n3C)n2CC(=O)C23CC4CC(CC(C4)C2)C3)CC1`, the outcome in [1], in assay [2], in [3], in [4], in assay [7] and in assay [8] was inactive. The result in assay [9], in [10], in [11], in assay [12], in [14] and in assay [15] was inactive. Further, the result in assay [16] was inactive. Also, the inhibition was 92% (active) in assay [5], 63% (active) in assay [6] and 17% (active) in [13].

Regarding `Cc1ccc2nc(C)cc(Nc3ccc4c(c3)OCCO4)c2c1`, the outcome in [1], in assay [2], in [3], in [4], in assay [6] and in assay [7] was inactive. Also, the result in assay [8], in assay [10], in assay [11], in [12], in assay [13] and in assay [14] was inactive. The result in [15] and in [16] was inactive. The inhibition in assay [5] is 90% (active); in assay [9], 50% (active).

For `COc1ccccc1N(C(=O)c1snc(C(N)=O)c1N)C(C(=O)NC1CCCC1)c1ccc2ncccc2c1` (stereo not given), the result in assay [1], in [2], in [3], in assay [4], in assay [6] and in assay [7] was inactive. In addition, the outcome in assay [8], in assay [9], in assay [10], in [11], in [12] and in [14] was inactive. Besides, the result in assay [15] and in assay [16] was inactive. Besides, the inhibition in assay [5] was 41% (active); in [13] it was 40.6% (active).

Consider `Cc1ccn2cc(CCNC(=O)c3ccc(Br)o3)nc2c1`, for which the result in [1], in assay [2], in [3], in [4], in assay [6] and in assay [7] was inactive. Moreover, the result in assay [8], in assay [9], in assay [10], in assay [11], in assay [12] and in assay [14] was inactive. For the same compound, the result in [15] and in assay [16] was inactive. The inhibition was 89% (active) in [5] and 34.1% (active) in [13].

`CCCc1nc2ccccc2n1Cc1ccccc1OC`: the outcome in [1], in [2], in [3], in assay [4], in assay [6] and in assay [7] was inactive. The outcome in [8], in assay [9], in [10], in [11], in assay [12] and in assay [14] was inactive. Besides, the result in assay [15] and in assay [16] was inactive. Further, the inhibition in assay [5] is 88% (active); in assay [13] it was 32.4% (active).

Take `CCOc1cccc(CNCCO)c1OCc1ccc(Cl)cc1`: the outcome in [1], in [2], in assay [3], in assay [4], in assay [6] and in assay [7] was inactive. For the same compound, the result in [8], in assay [9], in [10], in assay [11], in assay [12] and in assay [14] was inactive. The result in [15] and in assay [16] was inactive. The results for the inhibition in assay [5] and in assay [13] were 92% (active) and 26.5% (active), respectively.

As to `C/C(N)=C(/C#N)C(=O)COC(=O)CC12CC3CC(CC(C3)C1)C2`, the result in assay [1], in assay [2], in assay [3], in assay [4], in [6] and in assay [7] was inactive. Further, the outcome in assay [8], in assay [9], in assay [10], in assay [11], in assay [12] and in [14] was inactive. For the same compound, the outcome in assay [15] and in assay [16] was inactive. Further, the figures for the inhibition in [5] and in assay [13] were 83% (active) and 32.2% (active), respectively.

For the compound `NS(=O)(=O)c1ccc(Nc2nc(-c3ccc(O)cc3O)cs2)cc1`, the result in assay [1], in [2], in assay [3], in assay [4], in assay [7] and in [8] was inactive. In addition, the result in assay [9], in assay [10], in assay [11], in assay [12], in assay [13] and in assay [14] was inactive. In addition, the outcome in assay [15] and in assay [16] was inactive. The inhibition in [5] was 98% (active); in [6], 47% (active).

As to `O=[N+]([O-])c1ccc(CN2CCN(Cc3c[nH]c4ccccc34)CC2)cc1`, the result in assay [1], in [2], in assay [3], in assay [4], in assay [6] and in assay [7] was inactive. The outcome in assay [8], in [9], in [10], in assay [11], in assay [12] and in assay [14] was inactive. Further, the result in assay [15] and in assay [16] was inactive. Moreover, the inhibition in [5] is 83% (active); in [13], 28.9% (active).

As for `Cc1ccc(C(C(=O)NC(C)(C)C)N(C(=O)CCC(=O)Nc2ccccn2)c2ccccc2F)cc1` (stereo not given), the outcome in [1], in assay [2], in [3], in [4], in assay [6] and in [7] was inactive. Also, the result in assay [8], in [9], in assay [10], in assay [11], in [12] and in [14] was inactive. For the same compound, the result in assay [15] and in [16] was inactive. Also, the inhibition in [5] was 61% (active); in assay [13], 28.9% (active).

For the compound `Cc1c(C(=O)NCC(c2ccco2)N(C)C)oc2c(Cl)cccc12` (stereo not given), the outcome in assay [1], in assay [2], in assay [3], in assay [4], in assay [7] and in [8] was inactive. Besides, the result in assay [9], in assay [10], in assay [11], in assay [12], in assay [13] and in assay [14] was inactive. In addition, the result in assay [15] and in assay [16] was inactive. The inhibition is 94% (active) in assay [5] and 70% (active) in assay [6].

Take `CCCn1c(NCc2ccc(C)o2)nc2ccccc21`: the outcome in assay [1], in assay [2], in assay [3], in [4], in assay [6] and in assay [7] was inactive. Besides, the outcome in [8], in assay [9], in assay [10], in assay [11], in [12] and in [14] was inactive. Also, the outcome in assay [15] and in assay [16] was inactive. For the same compound, the inhibition in assay [5] is 70% (active); in assay [13], 30% (active).

For the compound `O=C(Cc1cccc2ccccc12)Nc1ccc(Br)cc1C(=O)O`, the result in [1], in assay [2], in [3], in [4], in [6] and in [7] was inactive. Further, the outcome in assay [8], in [9], in [10], in assay [11], in [12] and in assay [14] was inactive. Moreover, the result in [15] and in assay [16] was inactive. Also, the inhibition is 89% (active) in assay [5] and 28.9% (active) in assay [13].

As usually defined, the inhibition is the relative decrease from the control value, in per cent.
